Source: PubChem BioAssay AID1529 (NMMLSC, 2009)
Among all 290,000 compounds or so, about 4,200 (1.4%) were called active.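 How the source made its calls: active means binding response more than 3 SD above or below the average of its plate-row segment, actives on both sides; inconclusive means wells at one plate position flagged as instrument error; inactive means the rest.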 Many of the other results were omitted from the sample, so actives are more common in it than they were.

What follows are compounds tested against Mitogen-activated protein kinase kinase kinase 3 (Homo sapiens) (UniProt Q99759) (assay: modulators of MEKK3-MEK5 PB1 binding, primary screen, biochemical, wildtype MEKK3, multiplex bead flow cytometry, Alexa488-MEK5 (AID 1529;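 further: Alexa488 bead fluorescence after subtracting the streptavidin-only scavenger bead signal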)). Conditions: bead-based flow cytometry, Alexa488-MEK5 binding to MEKK3; at 10 µM; actives lie on both sides; 0 = blocked by unlabeled MEK5, 100 = vehicle.
Mitogen-activated protein kinase kinase kinase 3 (Homo sapiens), sequence (Q99759 whole entry, looked up): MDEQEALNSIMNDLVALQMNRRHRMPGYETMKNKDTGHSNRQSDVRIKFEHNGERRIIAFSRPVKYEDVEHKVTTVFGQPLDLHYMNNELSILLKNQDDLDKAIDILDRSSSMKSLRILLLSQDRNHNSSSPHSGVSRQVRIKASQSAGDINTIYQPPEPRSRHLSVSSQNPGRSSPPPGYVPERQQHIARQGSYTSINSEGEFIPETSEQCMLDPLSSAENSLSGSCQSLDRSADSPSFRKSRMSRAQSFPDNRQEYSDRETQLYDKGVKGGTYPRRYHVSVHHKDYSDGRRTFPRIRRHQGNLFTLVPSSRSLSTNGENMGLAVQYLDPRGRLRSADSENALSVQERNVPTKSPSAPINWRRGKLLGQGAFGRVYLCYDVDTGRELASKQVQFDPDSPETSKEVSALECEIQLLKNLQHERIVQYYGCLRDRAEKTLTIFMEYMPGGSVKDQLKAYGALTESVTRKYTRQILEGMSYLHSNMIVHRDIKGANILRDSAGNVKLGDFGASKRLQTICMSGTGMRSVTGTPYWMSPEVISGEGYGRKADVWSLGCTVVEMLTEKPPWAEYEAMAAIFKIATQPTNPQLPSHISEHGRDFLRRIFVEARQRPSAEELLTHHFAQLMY

Binding response (% of control), inactive:
CCOC(=O)CSc1nnc(NC(=O)C2CC(=O)N(c3ccc(F)cc3)C2)s1 (stereo not drawn) 102%
O=C(NCc1ccccn1)c1c(O)c2c([nH]c1=O)CCCC2 107%
CCOC(=O)c1ccc(NC(=S)Nc2cc(C)cc(C)n2)cc1 77%
Cn1c(=O)c2c(nc(NCCc3ccccc3)n2Cc2ccccc2)n(C)c1=O 96%
CN(C)C(=O)CCC(=O)N1CCCCC1C(=O)Nc1ccc(Oc2ccccc2F)cc1 (stereo not drawn) 105%
CCc1ccc(NC(=O)Cn2nnc(C(=O)NCc3ccc(OC)cc3)c2N)cc1 101%
CCOC(=O)C1CCN(C(=O)c2ccccc2N(C)S(=O)(=O)c2ccccc2)CC1 105%
CC(=O)Nc1cccc(Oc2cc(C#N)c(C#N)cc2N2CCOCC2)c1 97%
Cc1csc(NC(=O)CSc2nnc(-c3cccnc3)o2)n1 99%
NC(=O)C1CCN(C(=O)CC2C(=O)NCCN2Cc2cccc(Oc3ccccc3)c2)CC1 (stereo not drawn) 101%
Cc1cs/c(=N\N=C\c2ccc(O)cc2)n1Cc1ccco1 100%
COc1ccccc1CNC(=O)c1ccc(N(C)S(=O)(=O)c2ccc(C)cc2)cc1 96%
CC1=C(N2CCN(c3ncccn3)CC2)CCC1=O 103%
O=C(Nc1ccc(S(=O)(=O)Nc2ccccn2)cc1)c1ccccc1 97%
O=C(Nc1cccc(F)c1)NC1CCCc2ccccc21 (stereo not drawn) 99%
O=C(Nc1cccc2ncccc12)c1ccc(-c2ccc(Cl)cc2Cl)o1 102%
COc1ccc(NC(=O)NNC(=O)COc2cc(C)c(Cl)c(C)c2)c(OC)c1 105%
Cc1cc(S(=O)(=O)NCC(C)C)ccc1OCC(=O)NC1CC1 102%
COC(=O)c1c(NC(=O)CCCC(=O)O)sc2c1CCCCC2 99%
CCCc1cc(=O)[nH]c(SCC(=O)N2C(C)CCCC2C)n1 (stereo not drawn) 107%
Cc1ccc(CN(CC(=O)NC2CCCCC2)C(=O)c2csnn2)cc1 103%
CC(NCC(=O)Nc1cc(Cl)cc(Cl)c1)c1ccccc1 (stereo not drawn) 100%
O=C(CNC(=O)c1ccc(Br)o1)NCC1CCCO1 (stereo not drawn) 102%
O=[N+]([O-])c1ccccc1NCc1ccccc1Cl 66%
Cc1cc(OCCOc2cccc3cccnc23)c(C)cc1Cl 101%
O=C(CN(c1cc(C(F)(F)F)ccc1Cl)S(=O)(=O)c1ccccc1)NCc1cccnc1 101%
COc1cc2c(cc1OC)C(c1ccncc1)CC(=O)N2 (stereo not drawn) 109%
CN(Cc1ccccc1Cl)C(=O)C1CCC(=O)N(CCc2cccc(F)c2)C1 (stereo not drawn) 102%
O=C(Cc1cc(=O)[nH][nH]1)N/N=C/c1ccccc1[N+](=O)[O-] 121%
CC(=O)NCCNC(=O)c1cc(-c2cccc3ccccc23)nc2ccccc12 102%
CC1(C)Cc2cccc(OCC(=O)NCc3ccccc3)c2O1 100%
COC(=O)[C@@H]1CC(O)CN1C(=O)C12CC3CC(CC(C3)C1)C2 (stereo partly drawn) 96%
COc1cc2c(cc1OC)C(C(=O)Nc1cc(C)c(OC)c(C)c1)CC(=O)N2 (stereo not drawn) 109%
CC(C)Nc1nnc(SCC(=O)/C=C2\N(C)c3ccccc3C2(C)C)s1 101%
Nc1nc(SCc2cccc(Br)c2)n[nH]1 105%
COc1ccc(Cl)cc1-n1c(C)cc(C(=O)OCC(=O)N2CC(=O)Nc3ccccc32)c1C 105%
O=C(c1ccc(CS(=O)(=O)c2ccccc2)o1)N1CCN(c2ccccc2)CC1 102%
COc1ccc(N(CC(=O)N2CCCCCC2)S(=O)(=O)c2ccccc2)cc1 102%
FC(F)(F)c1nnc2c3ccccc3c(Cl)nn12 107%
COc1ccc(-c2csc(Nc3ccc(O)cc3)n2)cc1 95%
CCOc1ccc(C(=O)Nc2ccc(CN3CCOCC3)cc2)cc1Cl 103%
CCOC(=O)CNC(=O)CSc1nnc(COc2ccc(Cl)cc2)n1CC 96%
CCc1ccc(NC(=O)Cn2nnc(C(=O)NCc3ccc4c(c3)OCO4)c2N)cc1 100%
CCN1CCN(CCCCOc2ccccc2F)CC1 100%
CCNc1ccc(C(=O)OCC(=O)N2c3ccccc3NC(=O)C2(C)C)cc1[N+](=O)[O-] 99%
Cn1nnc2cc(C(=O)NCCC3=CCCCC3)ccc21 99%
CN(C)/C=C/c1c(C#N)c(=O)ncn1Cc1ccccc1 103%
COc1cccc(OCC(=O)Nc2ccccc2C(N)=O)c1 110%
COc1ccc(N(CC(=O)NC(C)(C)C)C(=O)c2ccco2)cc1 98%
COc1ccccc1N(CC(=O)N/N=C(\C)c1ccccc1O)S(=O)(=O)c1ccc(C)cc1 102%
Cc1cc(C)cc(NC(=S)NCCCN2CCOCC2)c1 117%
COc1cccc(/C=N/NC(=O)c2[nH]nc3c2CCc2ccccc2-3)c1O 102%
COCc1ccc(C(=O)NC2CC(C)(C)Cc3c2cnn3-c2ccc(C)cc2)o1 (stereo not drawn) 97%
O=C(Cc1cccs1)Nc1cccc(-c2nc3ccccc3[nH]2)c1 107%
CCC(CC)c1nnc(NC(=O)C2CCN(C(=O)c3ccco3)CC2)s1 102%
CN1CCN(C(=O)c2ccccc2NC(=O)COc2ccccc2Cl)CC1 101%
c1ccc(-n2nnnc2-c2cccnc2)cc1 108%
O=c1c2ccccc2ncn1CCCCOc1ccccc1F 103%
O=C(NCCN1CCN(C(=O)c2cccc([N+](=O)[O-])c2)CC1)C(=O)NCc1ccc(Cl)cc1 105%
Cc1cc(C)cc(N(CC(=O)N2CC=C(c3ccccc3)CC2)S(=O)(=O)c2c(C)noc2C)c1 112%
COc1ccc(N(C(=O)c2snc(C(N)=O)c2N)C(C(=O)NC2CCCC2)c2ccco2)cc1OC (stereo not drawn) 101%
COc1ccc(NC(=O)CCCC2CCCCC2)c(OC)c1 97%
O=C(Nc1ccc(Cl)cc1)Nc1ccc(C(=O)N2CCOCC2)cc1 103%
O=C(COC(=O)c1ccccc1)Nc1cccc(S(=O)(=O)N2CCOCC2)c1 104%
C/C=C/c1ccc(OCCOc2ccc(C=O)cc2OC)c(OC)c1 100%
O=C(CCc1nnc2ccc(NCCCN3CCCC3=O)nn12)NCc1ccccc1Cl 101%
CCn1cc(S(=O)(=O)c2cccc(C)c2)c(=O)c2cc(F)c(N3CCN(C)CC3)cc21 101%
CC(=O)C(C)n1cnc2scc(-c3ccc(C)cc3)c2c1=O (stereo not drawn) 98%
C#CCNC(=O)[C@H](Cc1ccc(C(=O)c2ccccc2)cc1)NC(=O)OC(C)(C)C 101%
COc1ccc2[nH]c(=O)c(CN(Cc3cccnc3)S(=O)(=O)c3ccccc3F)cc2c1 100%
COC(=O)c1ccc(S(=O)(=O)NCc2ccccc2)n1C 78%
Cc1nc2ccc(S(=O)(=O)NCC(=O)O)cc2s1 106%

Binding response (% of control), active:
CC(C)c1ccc(C(=O)NCCCc2ccccc2)cc1 2% [inhibitor]
O=c1cc(N2CCCCC2)c(-c2ccccc2)nn1Cc1cccc(F)c1 157%
Cc1nn(-c2ccccc2)c(NC(=O)c2cccs2)c(-c2ccc(Cl)cc2)c1=O 162%
CN(c1ccccc1)c1ccc(/C=c2\s/c(=C(/C#N)C(=O)C(C)(C)C)n(Cc3ccco3)c2=O)cc1 47% [inhibitor]
C[N+](C)(C)CCNC(=O)c1c(O)c2c([nH]c1=O)CCCC2 78% [inhibitor]
COc1ccc(N2CCN(Cc3nnc(-c4ccccc4)o3)CC2)cc1 139%
O=C(O)CCCC(=O)Nc1ccc(Oc2cccc(C(F)(F)F)c2)nc1 131%
O=C1Nc2ccc(Br)cc2/C1=N/N=C/C1=C(N2CCOCC2)C(=C\c2ccccc2)/CC1 45% [inhibitor]
Cc1cc(C(=O)OCC(=O)N2c3ccccc3NC(=O)C2(C)C)c(C)n1-c1ccccc1 130%
COc1ccccc1CC(=O)Nc1ccc([N+](=O)[O-])cc1OC 139%
COc1ccccc1NC(=S)N1CCN(c2ccc(F)cc2)CC1 45% [inhibitor]
CCCc1cc(=S)n2c([nH]c3ccccc32)c1C#N 1% [inhibitor]
N#C/C(=C\C1=C(N2CCOCC2)C(=C\c2ccccc2)/CC1)C(=O)Nc1ccccc1F 8% [inhibitor]
COc1cc(C)nc(N2CCCC(C(=O)NCC(C)C)C2)n1 (stereo not drawn) 130%
CCCCn1c(SCC(=O)NCCc2ccc(OC)c(OC)c2)nc2c1c(=O)n(C)c(=O)n2C 0% [inhibitor]
Cc1cnc(NC(=O)Cn2cnc3c2c(=O)n(C)c(=O)n3C)s1 136%
Cc1ccc(Nc2nc(CSc3nnc(-c4ccncc4)n3-c3ccccc3C)cs2)cc1 138%
CCn1c(NC(=O)c2ccccc2)c(-c2cccs2)c(=O)c2ccccc21 82% [inhibitor]
CC(C)CC(=O)NC(=S)Nc1cc(C(=O)O)ccc1Cl 132%
Cc1onc(-c2ccccc2Cl)c1C(=O)OCC(=O)c1ccccc1 1% [inhibitor]
CCOC(=O)c1cc2occc2n1CC(=O)N1CCN(C(=O)c2ccco2)CC1 0% [inhibitor]
